According to paper PMC9911399, “Two distinct binding modes provide the RNA-binding protein RbFox with extraordinary sequence specificity”:
Residue numbers refer to the chain shown, from its start. Whole data set: some 16,000 sequences, median “ka relative to ugcaugu” near 0.096, cut for the highest 2% near 0.35. What follows is part of a selection rich in the highest values, with near analogues and random picks from the rest.

T1: RBFOX1 RRM RbFoxmut (Fox-RRM*) (Homo sapiens, UniProt Q9NWB1 109-208, R118D;E147R;N151S;E152T)
T1 sequence: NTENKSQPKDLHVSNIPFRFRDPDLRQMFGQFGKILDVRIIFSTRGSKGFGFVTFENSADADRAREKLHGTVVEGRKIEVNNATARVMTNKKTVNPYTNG

B1: AGAAGCG (DNA:RNA)
RNA: GGGAGACCGGAAUUCAGAUUGUCCAGAAGCGUUAAAUCCCGUCGUAGCCACCA
DNA 1: CAATCTGAATTCCGGTCTCCC
DNA 2: TGGTGGCTACGACGGGATT
B2: CUCCUCC (DNA:RNA)
RNA: B1 RNA with A25C, G26U, A27C, A28C, G29U, G31C
DNA 1: CAATCTGAATTCCGGTCTCCC
DNA 2: TGGTGGCTACGACGGGATT
B3: CUGCAUC (DNA:RNA)
RNA: GGGAGACCGGAAUUCAGAUUGUCCCUGCAUCUUAAAUCCCGUCGUAGCCACCA
DNA 1: CAATCTGAATTCCGGTCTCCC
DNA 2: TGGTGGCTACGACGGGATT
B4: CUGCAGA (DNA:RNA)
RNA: B3 RNA with U30G, C31A
DNA 1: CAATCTGAATTCCGGTCTCCC
DNA 2: TGGTGGCTACGACGGGATT
B5: UGCAAUC (DNA:RNA)
RNA: B3 RNA with C25U, U26G, G27C, C28A
DNA 1: CAATCTGAATTCCGGTCTCCC
DNA 2: TGGTGGCTACGACGGGATT
B6: UGAAUCU (DNA:RNA)
RNA: B1 RNA with A25U, G29U, G31U
DNA 1: CAATCTGAATTCCGGTCTCCC
DNA 2: TGGTGGCTACGACGGGATT
B7: UGCAUCU (DNA:RNA)
RNA: B1 RNA with A25U, A27C, G29U, G31U
DNA 1: CAATCTGAATTCCGGTCTCCC
DNA 2: TGGTGGCTACGACGGGATT
B8: CCUGCAU (DNA:RNA)
RNA: B3 RNA with U26C, G27U, C28G, A29C, U30A, C31U
DNA 1: CAATCTGAATTCCGGTCTCCC
DNA 2: TGGTGGCTACGACGGGATT
B9: AGCAGCA (DNA:RNA)
RNA: B1 RNA with A27C, G31A
DNA 1: CAATCTGAATTCCGGTCTCCC
DNA 2: TGGTGGCTACGACGGGATT
B10: ACAAAUC (DNA:RNA)
RNA: B1 RNA with G26C, G29A, C30U, G31C
DNA 1: CAATCTGAATTCCGGTCTCCC
DNA 2: TGGTGGCTACGACGGGATT
B11: GUGGAUG (DNA:RNA)
RNA: B3 RNA with C25G, C28G, C31G
DNA 1: CAATCTGAATTCCGGTCTCCC
DNA 2: TGGTGGCTACGACGGGATT
B12: GCGUGGA (DNA:RNA)
RNA: B1 RNA with A25G, G26C, A27G, A28U, C30G, G31A
DNA 1: CAATCTGAATTCCGGTCTCCC
DNA 2: TGGTGGCTACGACGGGATT
B13: GUGGAGA (DNA:RNA)
RNA: B3 RNA with C25G, C28G, U30G, C31A
DNA 1: CAATCTGAATTCCGGTCTCCC
DNA 2: TGGTGGCTACGACGGGATT
B14: UUGGAUC (DNA:RNA)
RNA: B3 RNA with C25U, C28G
DNA 1: CAATCTGAATTCCGGTCTCCC
DNA 2: TGGTGGCTACGACGGGATT
B15: UUGGAGA (DNA:RNA)
RNA: B3 RNA with C25U, C28G, U30G, C31A
DNA 1: CAATCTGAATTCCGGTCTCCC
DNA 2: TGGTGGCTACGACGGGATT
B16: UUGGAUG (DNA:RNA)
RNA: B3 RNA with C25U, C28G, C31G
DNA 1: CAATCTGAATTCCGGTCTCCC
DNA 2: TGGTGGCTACGACGGGATT
B17: GUGGAUC (DNA:RNA)
RNA: B3 RNA with C25G, C28G
DNA 1: CAATCTGAATTCCGGTCTCCC
DNA 2: TGGTGGCTACGACGGGATT
B18: GUGGAUU (DNA:RNA)
RNA: B3 RNA with C25G, C28G, C31U
DNA 1: CAATCTGAATTCCGGTCTCCC
DNA 2: TGGTGGCTACGACGGGATT
B19: UUGGAUU (DNA:RNA)
RNA: B3 RNA with C25U, C28G, C31U
DNA 1: CAATCTGAATTCCGGTCTCCC
DNA 2: TGGTGGCTACGACGGGATT
B20: GGCCUAA (DNA:RNA)
RNA: B1 RNA with A25G, A27C, A28C, G29U, C30A, G31A
DNA 1: CAATCTGAATTCCGGTCTCCC
DNA 2: TGGTGGCTACGACGGGATT
B21: GUUCGUA (DNA:RNA)
RNA: B3 RNA with C25G, G27U, A29G, C31A
DNA 1: CAATCTGAATTCCGGTCTCCC
DNA 2: TGGTGGCTACGACGGGATT
B22: UUCUUCA (DNA:RNA)
RNA: B1 RNA with A25U, G26U, A27C, A28U, G29U, G31A
DNA 1: CAATCTGAATTCCGGTCTCCC
DNA 2: TGGTGGCTACGACGGGATT
B23: UGCGUAU (DNA:RNA)
RNA: B1 RNA with A25U, A27C, A28G, G29U, C30A, G31U
DNA 1: CAATCTGAATTCCGGTCTCCC
DNA 2: TGGTGGCTACGACGGGATT
B24: AUAGGAG (DNA:RNA)
RNA: B1 RNA with G26U, A28G, C30A
DNA 1: CAATCTGAATTCCGGTCTCCC
DNA 2: TGGTGGCTACGACGGGATT
B25: CAGGGCG (DNA:RNA)
RNA: B1 RNA with A25C, G26A, A27G, A28G
DNA 1: CAATCTGAATTCCGGTCTCCC
DNA 2: TGGTGGCTACGACGGGATT
B26: GAUCCAA (DNA:RNA)
RNA: B3 RNA with C25G, U26A, G27U, A29C, U30A, C31A
DNA 1: CAATCTGAATTCCGGTCTCCC
DNA 2: TGGTGGCTACGACGGGATT
B27: AGCUUUC (DNA:RNA)
RNA: B1 RNA with A27C, A28U, G29U, C30U, G31C
DNA 1: CAATCTGAATTCCGGTCTCCC
DNA 2: TGGTGGCTACGACGGGATT
B28: GAAUGCC (DNA:RNA)
RNA: B1 RNA with A25G, G26A, A28U, G31C
DNA 1: CAATCTGAATTCCGGTCTCCC
DNA 2: TGGTGGCTACGACGGGATT
B29: CGAUGCG (DNA:RNA)
RNA: B1 RNA with A25C, A28U
DNA 1: CAATCTGAATTCCGGTCTCCC
DNA 2: TGGTGGCTACGACGGGATT
B30: CGAUGCC (DNA:RNA)
RNA: B1 RNA with A25C, A28U, G31C
DNA 1: CAATCTGAATTCCGGTCTCCC
DNA 2: TGGTGGCTACGACGGGATT
B31: GAAUGCG (DNA:RNA)
RNA: B1 RNA with A25G, G26A, A28U
DNA 1: CAATCTGAATTCCGGTCTCCC
DNA 2: TGGTGGCTACGACGGGATT
B32: GAAUCCC (DNA:RNA)
RNA: B1 RNA with A25G, G26A, A28U, G29C, G31C
DNA 1: CAATCTGAATTCCGGTCTCCC
DNA 2: TGGTGGCTACGACGGGATT
B33: GGAUGCC (DNA:RNA)
RNA: B1 RNA with A25G, A28U, G31C
DNA 1: CAATCTGAATTCCGGTCTCCC
DNA 2: TGGTGGCTACGACGGGATT

Each binder was assayed against T1, RBFOX1 RRM RbFoxmut (Fox-RRM*) (assay: EMSA; HiTS-Eq, 1 nM pool, 10 min; buffer printed only for the single-RNA assays: 10 mM Tris pH 7.5, 150 mM NaCl, 3.4 mM EDTA, 0.001% NP-40, 30 C). Conditions: tags: His6 N-terminal (pET28a); label: 5' 32P.
Summary of the method: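 Purified wild-type or mutant RbFox RRM at increasing concentrations was equilibrated with 1 nM of 5′-radiolabelled RNA carrying 7 randomized nucleotides for 10 min in 50 µL. Unbound RNA was separated by 8% native PAGE and sequenced. Relative association constants came from read-count changes of each RNA species compared with the control reaction, normalised to the cognate motif.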

Binder | binding signal
B1 | 0.107 KA relative to UGCAUGU
B2 | 0.0813 KA relative to UGCAUGU
B3 | 0.457 KA relative to UGCAUGU
B4 | 0.136 KA relative to UGCAUGU
B5 | 0.102 KA relative to UGCAUGU
B6 | 0.244 KA relative to UGCAUGU
B7 | 0.727 KA relative to UGCAUGU
B8 | 0.139 KA relative to UGCAUGU
B9 | 0.14 KA relative to UGCAUGU
B10 | 0.0702 KA relative to UGCAUGU
B11 | 1.04 KA relative to UGCAUGU
B12 | 0.092 KA relative to UGCAUGU
B13 | 0.118 KA relative to UGCAUGU
B14 | 0.321 KA relative to UGCAUGU
B15 | 0.0955 KA relative to UGCAUGU
B16 | 0.61 KA relative to UGCAUGU
B17 | 0.357 KA relative to UGCAUGU

Binder | binding signal
B18 | 0.1 KA relative to UGCAUGU
B19 | 0.106 KA relative to UGCAUGU
B20 | 0.0594 KA relative to UGCAUGU
B21 | 0.155 KA relative to UGCAUGU
B22 | 0.111 KA relative to UGCAUGU
B23 | 0.143 KA relative to UGCAUGU
B24 | 0.097 KA relative to UGCAUGU
B25 | 0.123 KA relative to UGCAUGU
B26 | 0.0776 KA relative to UGCAUGU
B27 | 0.0646 KA relative to UGCAUGU
B28 | 0.356 KA relative to UGCAUGU
B29 | 0.113 KA relative to UGCAUGU
B30 | 0.206 KA relative to UGCAUGU
B31 | 0.763 KA relative to UGCAUGU
B32 | 0.0694 KA relative to UGCAUGU
B33 | 0.168 KA relative to UGCAUGU
